# Experimental data published in ChEMBL document CHEMBL1157539, “Thousands of chemical starting points for antimalarial lead identification” (Nature, 2010).
# What was measured:
# Format in all cases: functional
# Plasmodium falciparum [1] = test: GSK_TCMDC: Inhibition of Plasmodium falciparum 3D7 in whole red blood cells, using parasite LDH activity as an index of growth. Test compounds present at 2uM
# Plasmodium falciparum [2] = test: GSK_TCMDC: Inhibition of Plasmodium falciparum Dd2 in whole red blood cells, using parasite LDH activity as an index of growth. Test compounds present at 2uM
# HepG2 = test: GSK_TCMDC: Percent inhibition of human HepG2 cell line. Test compounds present at 10uM.
Compound,Inhibition (Plasmodium falciparum [1]) [%],Inhibition (Plasmodium falciparum [2]) [%],Inhibition (HepG2) [%]
CN(C)C(=O)C(CC(=O)NCc1ccccc1Cl)N(C)C.CN(C)C(=O)CC(C(=O)NCc1ccccc1Cl)N(C)C.O (stereo unspecified),96,2,7
Cc1noc(C)c1-c1ccc2c(Nc3ccccc3N3CCOCC3)c(C(=O)NCc3ccccc3)cnc2c1.Cl,91,6,23
Cc1cc(N(CCO)CCCN2CCCCC2)nc(Nc2ccc(Cl)cc2)n1.Cl,100,18,12
O=C1Nc2ccc3ncccc3c2/C1=C/Nc1ccc(Cn2ccnc2)cc1,100,85,33
Cc1ccc2c(Cl)c(C(=O)N3CC(C)OC(C)C3)sc2c1 (stereo unspecified),100,98,4
Cc1ccc(N(CCC(=N)N)Cc2ccccc2)cc1.Cl,96,95,6
O=C(NCCCCCN1CCC(c2c[nH]c3ccccc23)CC1)c1ccc(-c2cccnc2)cc1,89,10,29
COc1cc2c(c(Cl)c1OC)CCN(Cc1ccccc1)CC2c1ccc(NC(=O)C(F)(F)F)cc1 (stereo unspecified),85,79,0
Cc1cc([N+](=O)[O-])ccc1NC(=O)Nc1cccc(C(F)(F)F)c1,100,100,15
CN(CCO)Cc1ccc(-c2ccc(NS(=O)(=O)c3cccc4cccnc34)cc2)cc1.O=C(O)C(F)(F)F,99,84,28
CCNc1cc(C(=O)N[C@@H](Cc2ccc(Cl)cc2)[C@H](O)CNC2CCCCC2)cc(N2CCCCS2(=O)=O)c1.Cl,98,99,6
Cc1cc(N(CCN2CCCCC2)CCN2CCCCC2)nc(Nc2ccc(Cl)cc2)n1.Cl,100,79,19
Cc1cccc2nc(-c3cccc(-c4ccc(NC(=O)Cc5c[nH]cn5)cc4)c3)[nH]c12,100,93,4
CN(C)c1cccc2c1nc(-c1ccco1)n2CCNCc1ccccc1.O=C(O)C(F)(F)F,98,97,0
CCOC(=O)c1ccc(N2CCN(c3cc(C)ccc3C)CC2)c(NC(=O)Nc2ccc(Cl)c(Cl)c2)c1,100,42,7
C[C@H](NC(=O)C1CCCC1)C(=O)Nc1ccc(-c2ccc(-c3nc4cc(C(F)(F)F)ccc4[nH]3)cc2)cc1,99,70,34
COc1ccc(NC(=O)c2ccc(Br)c(C)c2)cc1N1CCN(CCCc2c[nH]c3ccccc23)CC1,100,64,21
Cc1ccc(C(=O)Nc2ccc(Cl)c(N3CCN(CCc4ccccc4)CC3)c2)cc1.O=C(O)C(F)(F)F,90,14,17
Cc1ccc(O)cc1Nc1ccnc2cc(-c3ccccn3)ccc12.Cl [GW440139A],97,98,6
Cl.O=C(c1ccc(-c2ccc(Cl)cc2)o1)N1CCc2cc3nccc(N4CCN5CCC[C@H]5C4)c3cc21,100,86,1
CCNc1cc(C(=O)N[C@@H](Cc2ccccc2)[C@H](O)CNCc2cc(OC)cc(OC)c2)cc(N2CCCC2=O)c1.Cl,100,75,0
CCCc1cc(OC)c(C[C@@H]2c3cc(O)c(Cl)cc3CCN2C)cc1OC.Cl,98,98,3
CC(C)[C@H](NC(=O)c1c(CN2CCC(N3CCCCC3)CC2)c(-c2ccccc2)nc2cc(O)ccc12)c1ccccc1,100,73,10
C#CCN(Cc1ccc2[nH]c(N)nc(=O)c2c1)c1ccc(C(=O)N[C@@H](CCC(=O)O)C(=O)O)cc1,95,96,45
CC(=O)Nc1ccc(C(=O)Nc2ccc(-c3cccc(-c4nc5ccccc5[nH]4)c3)cc2)cn1,99,84,34
Clc1ccc(Nc2nc3ccc(Cl)cc3nc2Nc2ccc(Cl)cc2)cc1,99,99,79
CN(C)c1ccc(CN2CCC(NC(=O)c3ccc(-c4ccccc4F)s3)CC2)cc1.O=C(O)C(F)(F)F,86,27,41
